In PubChem BioAssay AID1578 (Sanford-Burnham Center for Chemical Genomics, 2009):
Hit rate of the full screen: of about 290,000 compounds, about 3,000 (1%) were called active. For the sample, actives were picked, then their nearest neighbours and some compounds at random. Values without a mark were called inactive. No stated cut-off is given here; in the data, active means inhibition mostly above about 36% (no sharp cut-off); inactive means mostly below about 34%.

Test: NOD1 signaling inhibitors, primary screen, cell-based, luminescence, uHTS (AID 1578);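 further: HEK-293T reporter cells stimulated with the NOD1 agonist gamma-tri-DAP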
Conditions: NOD1-driven NF-kB luciferase reporter cells, at 4 µM, stronger effect = higher value

SMILES	inhibition
COc1ccccc1-[n+]1c(C)cc(/C=C2\Sc3ccccc3N2C)cc1C	28.9%
COc1ccc2nc(NC(C)=O)sc2c1	-12.9%
O=C(Nc1ccc(NC(=O)c2ccccc2Cl)cc1)c1cccnc1	-48.1%
COc1ccc(/C(C)=N/NC(=O)c2sccc2-n2cccc2)cc1	-58.2%
CCOC(=O)C1CCCN(C(=O)CCn2nnnc2CN2CCOCC2)C1 (stereo unspecified)	-14.8%
OCCNCCCCOc1cccc(Br)c1	75.8% (active)
Fc1ccc(-c2ccnn2-c2ccccc2)cc1	-18.4%
CC(C)COP(=O)(c1ccc(N(C)C)cc1)C(O)c1ccc(N(C)C)cc1 (stereo unspecified)	2.4%
CCc1c(C)c(C#N)c2nc3ccccc3n2c1N(C)C	2%
Fc1ccc(-c2noc(-c3ccc4c(c3)CCO4)n2)cc1	-17.4%
O=C(CCN1C(=O)/C(=C/c2ccc(F)cc2)SC1=S)Nc1cc([N+](=O)[O-])ccc1O	-1.3%
O=C(NN=C1CCCC1)c1cc(Br)ccc1O	-58.6%
CC1CCN(C(=O)C(C)Sc2nc(-c3ccccc3)cc(C(F)(F)F)n2)CC1 (stereo unspecified)	15.1%
O=C(Nc1cc(Sc2ccccn2)cc([N+](=O)[O-])c1)c1ccc(Cl)cc1	74.1% (active)
Cc1cc(OCC(=O)Nc2ccncc2)ccc1Cl	27.1%
CN1/C(=C\C(=O)C[n+]2ccc3ccccc3c2)C(C)(C)c2ccccc21	47% (active)
Cc1c(Cl)cccc1NC(=O)NNC(=O)CCc1ccccc1	28%
CCn1c(SCC(=O)N/N=C(\C)c2ccco2)nnc1-c1ccccc1	-25.7%
Cc1ccc2[nH]cc(C(=O)CCl)c2c1	107% (active)
O=C(Nc1ccc(F)cc1)N(Cc1cccs1)Cc1cc2cc3c(cc2[nH]c1=O)OCO3	-9.6%
COc1ccc(-c2noc(N3CCC(C(=O)NCc4ccccc4Cl)CC3)n2)cc1	49.5%
CCC(C)(C)NC(=O)C(c1ccc(OC)cc1)N(C(=O)CCC(=O)Nc1cc(C)on1)c1ccc(F)cc1 (stereo unspecified)	-11.7%

SMILES	inhibition
Cc1ccc(NC(=O)c2ccoc2C)cc1C	112% (active)
Oc1c(Br)cc(Br)cc1/C=N/NC(=S)N[C@H]1CC2C=CC1C2 (stereo partly specified)	47.8% (active)
Cc1ccc(C(=O)Nc2cccc(C(F)(F)F)c2)cc1Nc1ccccn1	-7.5%
C=CCNC(=O)c1oc2ccc(S(=O)(=O)N3CCC4(CC3)OCCO4)cc2c1C	-20.9%
COc1ccc(OC)c(C(=O)NC(CC(N)=O)c2ccc(N3CCC(N4CCCC4)CC3)c([N+](=O)[O-])c2)c1 (stereo unspecified)	5.4%
C=CCOc1ccccc1CN(C(=O)CCl)c1ccc2c(c1)OCO2	64.3% (active)
CCC(C)(C)NC(=O)C(c1ccc(OC)cc1)N(Cc1ccc(OC)cc1)C(=O)CCC(=O)Nc1cc(C)on1 (stereo unspecified)	-11.8%
COCCn1c(SCC(=O)NCC2CCCO2)nc2c(c1=O)SCC2 (stereo unspecified)	-12.5%
CC1CCc2nc(NC(=O)Cc3cccs3)sc2C1 (stereo unspecified)	-17.9%
CCCCOc1ccc(-c2[nH]ncc2C=O)cc1	-46%
CCC(C(=O)N1CCN(c2ncccn2)CC1)c1ccccc1 (stereo unspecified)	4.2%
Fc1ccc(Nc2nc(-c3ccncc3)nc3ccccc23)cc1	1.1%
CCOC(=O)C1=C(N)Oc2cc(O)ccc2C1c1ccc([N+](=O)[O-])cc1 (stereo unspecified)	67.7% (active)
C=CCNC(=O)/C(C#N)=C/c1ccc(OS(=O)(=O)c2ccc(C)cc2)c(OC)c1	10%
COc1ccc(CC(=O)Nc2c3c(nn2C(C)(C)C)CS(=O)C3)cc1 (stereo unspecified)	-19.6%
COc1ccc(OCC(=O)NNc2c3ccccc3nc3ccccc23)cc1	76.7% (active)
COc1ccc(C(=O)C2CCCN(C(=O)COc3ccc(C(C)=O)cc3)C2)cc1F (stereo unspecified)	-21.9%
COc1ccc(OC)c(NC(=O)C2CCN(c3ncccn3)CC2)c1	-1.7%
CCN1CCN(CCOCCOc2ccccc2)CC1	75.5% (active)
Clc1cccc(Nc2ncnc3ccc(Br)cc23)c1	11.7%
O=C1CCC(=O)N1CC1CC2CCC1C2 (stereo unspecified)	0.2%
CN1CCCN(C(=O)/C=C/c2ccc(F)cc2)CC1	-22.5%

SMILES	inhibition
CO/N=C/c1ccc(N2CCCC2)c([N+](=O)[O-])c1	-21.4%
COC(=O)c1cccc(Cn2cc([N+](=O)[O-])cn2)c1	-7.1%
COc1ccc(-c2csc(Nc3ccc(O)cc3)n2)cc1	56.7% (active)
Cc1ccc(SCC(=O)NC2CCCCCC2)cc1	-50.8%
COc1cccc(/C=N/Nc2ccccc2C(=O)O)c1O	-5.1%
COc1ccc(-n2ncc3c(N4CCC(C)CC4)ncnc32)cc1	-5.4%
Cc1ccc2nc3sc(C(=O)Nc4ccc(N5CCOCC5)cc4)c(N)c3cc2c1	-21.9%
O=C(c1cc2cc(Cl)ccc2o1)N1CCCC1	-13%
O=C(C1=C[C@@H](c2csc3ccccc23)C[C@@H](OCCCCO)O1)N1CCN(Cc2ccc3c(c2)OCO3)CC1	-7.2%
COc1cccc(C(=O)C2CCCN(C(=O)CCC3=NNC(=O)CC3)C2)c1 (stereo unspecified)	-14.9%
CCCNS(=O)(=O)c1ccc(CCC(=O)Nc2cc(Cl)ccc2Oc2ccccc2)cc1	79.1% (active)
O=C(CCCn1c(=O)[nH]c2ccccc2c1=O)Nc1ccc(F)cc1	-2.3%
CCOC(=O)N1CCC(NCCNC(=O)c2ccccc2Cl)CC1	9.8%
CN(Cc1cccs1)c1ncnc2sccc12	46.8% (active)
COc1ccc(C(C)NC(=S)NCc2ccc(F)cc2)cc1 (stereo unspecified)	55.1% (active)
COc1cc(CN2CCNC(=O)C2CC(=O)N(C)CCCN2CCOCC2)cc(OC)c1 (stereo unspecified)	-24.5%
CCCc1n[nH]c2c1C(=O)C(C(=O)OC)C(C)(C)C2 (stereo unspecified)	11.5%
Cc1nc(-c2ccc(NC(=O)c3ccco3)cc2)cs1	54.6% (active)
Cc1cc(C=C2C(=O)c3ccccc3C2=O)c(C)n1-c1ccccc1	32.4%
O=[N+]([O-])c1ccc(/C=[N+](\[O-])[C@@H]2CCCC[C@@H]2/[N+]([O-])=C/c2ccc([N+](=O)[O-])o2)o1	-2%
NC(=O)C1CCN(C(=O)c2ccc3c(c2)S(=O)(=O)c2ccccc2C3=O)CC1	1.2%
Cc1ccc(NC(=O)c2cc(C)nc3ccccc23)c(C)c1	-34.7%
